# Where a name gives a salt, the structure may show the parent alone.
# Tests used:
# HCC1937 = experiment: relative cell viability, compound + erastin, vs DMSO (fraction of DMSO control); higher = less growth inhibition; details: 72 h
# MDA-MB-231 = experiment: as above; details: 72 h
# 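Also: viability read by CCK-8 kit in 96-well plates, part of a combination screen pairing lipid-metabolism-targeting compounds with erastin.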
SMILES,relative cell viability (HCC1937),relative cell viability (MDA-MB-231)
O=C(c1c2ccccc2cc2ccccc12)N1CCC(N2CCC[C@@H](C(=O)N3CCOCC3)C2)CC1 + CCOc1ccccc1-n1c(C(C)N2CCN(C(=O)COc3ccc(Cl)cc3)CC2)nc2ccccc2c1=O [erastin],0.514,0.483
Cc1coc2c1C(=O)C(=O)c1c-2ccc2c(C)cccc12 [Tanshinone I] + CCOc1ccccc1-n1c(C(C)N2CCN(C(=O)COc3ccc(Cl)cc3)CC2)nc2ccccc2c1=O [erastin],0.226,0.396
O=C1C=CC[C@@H]2[C@H]3CCCN4CCC[C@@H](CN12)[C@@H]34 [Sophocarpine] + CCOc1ccccc1-n1c(C(C)N2CCN(C(=O)COc3ccc(Cl)cc3)CC2)nc2ccccc2c1=O [erastin],0.705,0.856
O=C1C(SCCO)=C(SCCO)C(=O)c2ccccc21 + CCOc1ccccc1-n1c(C(C)N2CCN(C(=O)COc3ccc(Cl)cc3)CC2)nc2ccccc2c1=O [erastin],0.575,0.851
O=C(O)CN(CC(=O)O)c1ccccc1OCCOc1ccccc1N(CC(=O)O)CC(=O)O + CCOc1ccccc1-n1c(C(C)N2CCN(C(=O)COc3ccc(Cl)cc3)CC2)nc2ccccc2c1=O [erastin],0.597,0.765
O=C(O)Cc1cccc(OCCCN(Cc2cccc(C(F)(F)F)c2Cl)CC(c2ccccc2)c2ccccc2)c1 + CCOc1ccccc1-n1c(C(C)N2CCN(C(=O)COc3ccc(Cl)cc3)CC2)nc2ccccc2c1=O [erastin],0.855,0.478
C=C(C)[C@@H]1CC[C@]2(C)CC[C@]3(C)[C@H](CC[C@@H]4[C@@]5(C)CCC(=O)C(C)(C)[C@@H]5CC[C@]43C)[C@@H]12 + CCOc1ccccc1-n1c(C(C)N2CCN(C(=O)COc3ccc(Cl)cc3)CC2)nc2ccccc2c1=O [erastin],0.608,0.594
C=C1C[C@]2(O)O[C@@]3(CC2=C(C)C)[C@@H](C)CC[C@@H]13 [Isocurcumenol] + CCOc1ccccc1-n1c(C(C)N2CCN(C(=O)COc3ccc(Cl)cc3)CC2)nc2ccccc2c1=O [erastin],0.566,0.662
O=c1c(-c2ccc(O)cc2)coc2cc(O)ccc12 [Daidzein] + CCOc1ccccc1-n1c(C(C)N2CCN(C(=O)COc3ccc(Cl)cc3)CC2)nc2ccccc2c1=O [erastin],0.827,0.619
O=C(Nc1cccnc1)N1CCC(Cc2cccc(Oc3ccc(C(F)(F)F)cn3)c2)CC1 + CCOc1ccccc1-n1c(C(C)N2CCN(C(=O)COc3ccc(Cl)cc3)CC2)nc2ccccc2c1=O [erastin],0.663,0.374
CC(=O)O[C@H](CC=C(C)C)C1=CC(=O)c2c(O)ccc(O)c2C1=O [Acetyl shikonin] + CCOc1ccccc1-n1c(C(C)N2CCN(C(=O)COc3ccc(Cl)cc3)CC2)nc2ccccc2c1=O [erastin],0.617,0.877
CCNC1(C(N)=O)CCN(c2ncnc3c2nc(-c2ccccc2Cl)n3-c2ccc(Cl)cc2)CC1 [Otenabant] + CCOc1ccccc1-n1c(C(C)N2CCN(C(=O)COc3ccc(Cl)cc3)CC2)nc2ccccc2c1=O [erastin],0.441,0.459
CCCCCCCCCCC[C@@H](C[C@@H]1OC(=O)[C@H]1CCCCCC)OC(=O)[C@H](CC(C)C)NC=O [Orlistat] + CCOc1ccccc1-n1c(C(C)N2CCN(C(=O)COc3ccc(Cl)cc3)CC2)nc2ccccc2c1=O [erastin],0.725,0.52
Nc1ccc(C(=O)O)c(O)c1 [Aminopar] + CCOc1ccccc1-n1c(C(C)N2CCN(C(=O)COc3ccc(Cl)cc3)CC2)nc2ccccc2c1=O [erastin],0.773,0.664
COc1cc(F)c(C(C)C)cc1-c1ccc(C(F)(F)F)cc1CN1C(=O)O[C@H](c2cc(C(F)(F)F)cc(C(F)(F)F)c2)[C@@H]1C [Anacetrapib] + CCOc1ccccc1-n1c(C(C)N2CCN(C(=O)COc3ccc(Cl)cc3)CC2)nc2ccccc2c1=O [erastin],0.557,0.639
CC(C)CCC[C@@H](C)[C@H]1CC[C@H]2[C@@H]3CCC4=CC(=NO)CC[C@]4(C)[C@H]3CC[C@]12C [Olesoxime] + CCOc1ccccc1-n1c(C(C)N2CCN(C(=O)COc3ccc(Cl)cc3)CC2)nc2ccccc2c1=O [erastin],0.673,0.663
CN(C)C(=N)NC(=N)N [Metformin hydrochloride] + CCOc1ccccc1-n1c(C(C)N2CCN(C(=O)COc3ccc(Cl)cc3)CC2)nc2ccccc2c1=O [erastin],0.943,1.03
CC(C)c1nc(N(C)S(C)(=O)=O)nc(-c2ccc(F)cc2)c1/C=C/[C@@H](O)C[C@@H](O)CC(=O)O [Rosuvastatin] + CCOc1ccccc1-n1c(C(C)N2CCN(C(=O)COc3ccc(Cl)cc3)CC2)nc2ccccc2c1=O [erastin],0.656,0.781

SMILES,relative cell viability (HCC1937),relative cell viability (MDA-MB-231)
C[C@H](CCCC(C)(C)O)[C@H]1CC[C@H]2[C@@H]3CC=C4C[C@@H](O)CC[C@]4(C)[C@H]3CC[C@]12C [25-Hydroxycholesterol] + CCOc1ccccc1-n1c(C(C)N2CCN(C(=O)COc3ccc(Cl)cc3)CC2)nc2ccccc2c1=O [erastin],0.745,0.483
CN(C(=O)n1cnc(-c2ccc[n+]([O-])c2)c1)C1CCCCC1 + CCOc1ccccc1-n1c(C(C)N2CCN(C(=O)COc3ccc(Cl)cc3)CC2)nc2ccccc2c1=O [erastin],0.427,0.613
C[C@H](CCC(=O)O)[C@H]1CC[C@H]2[C@@H]3CC[C@@H]4C[C@H](O)CC[C@]4(C)[C@H]3CC[C@]12C [Lithocholic acid] + CCOc1ccccc1-n1c(C(C)N2CCN(C(=O)COc3ccc(Cl)cc3)CC2)nc2ccccc2c1=O [erastin],0.832,0.688
c1ccc([C@H]2CN3CCSC3=N2)cc1 [Levamisole hydrochloride] + CCOc1ccccc1-n1c(C(C)N2CCN(C(=O)COc3ccc(Cl)cc3)CC2)nc2ccccc2c1=O [erastin],0.768,0.779
CC(c1cc2ccccc2s1)N(O)C(N)=O (configuration not stated) [Zileuton] + CCOc1ccccc1-n1c(C(C)N2CCN(C(=O)COc3ccc(Cl)cc3)CC2)nc2ccccc2c1=O [erastin],0.847,0.595
COc1cc(N(C)C)cc(CN(C)CCc2ccc([N+](=O)[O-])cc2)c1O [CDC25 Phosphatase Inhibitor I] + CCOc1ccccc1-n1c(C(C)N2CCN(C(=O)COc3ccc(Cl)cc3)CC2)nc2ccccc2c1=O [erastin],0.663,0.781
CCN(CC)CCN(Cc1ccc(-c2ccc(C(F)(F)F)cc2)cc1)C(=O)Cn1c(SCc2ccc(F)cc2)nc(=O)c2c1CCC2 [Darapladib] + CCOc1ccccc1-n1c(C(C)N2CCN(C(=O)COc3ccc(Cl)cc3)CC2)nc2ccccc2c1=O [erastin],0.0574,0.296
COc1ccc(C2(CNC(=O)c3ccc(NC(=O)c4ccco4)cc3)CCOCC2)cc1 + CCOc1ccccc1-n1c(C(C)N2CCN(C(=O)COc3ccc(Cl)cc3)CC2)nc2ccccc2c1=O [erastin],0.518,0.728
Cc1cc(N2C[C@@H](C)N[C@@H](C)C2)ncc1-c1ccc(-c2nc3c(ccn3C)c(=O)[nH]2)cc1 + CCOc1ccccc1-n1c(C(C)N2CCN(C(=O)COc3ccc(Cl)cc3)CC2)nc2ccccc2c1=O [erastin],0.506,0.551
COc1ccc(Nc2ccn(-c3ccccc3)n2)cc1 + CCOc1ccccc1-n1c(C(C)N2CCN(C(=O)COc3ccc(Cl)cc3)CC2)nc2ccccc2c1=O [erastin],0.686,0.902
C[C@]12C=CC(=O)N[C@@H]1CC[C@@H]1[C@@H]2CC[C@]2(C)[C@@H](C(=O)Nc3cc(C(F)(F)F)ccc3C(F)(F)F)CC[C@@H]12 [Dutasteride] + CCOc1ccccc1-n1c(C(C)N2CCN(C(=O)COc3ccc(Cl)cc3)CC2)nc2ccccc2c1=O [erastin],0.573,0.596
N#Cc1c(O)c2c(-c3ccc(-c4ccccc4O)cc3)csc2[nH]c1=O + CCOc1ccccc1-n1c(C(C)N2CCN(C(=O)COc3ccc(Cl)cc3)CC2)nc2ccccc2c1=O [erastin],0.521,0.51
C=CC[S+]([O-])C[C@H](N)C(=O)O (some centres not stated) [Alliin] + CCOc1ccccc1-n1c(C(C)N2CCN(C(=O)COc3ccc(Cl)cc3)CC2)nc2ccccc2c1=O [erastin],0.864,0.778
Cc1cc([N+](=O)[O-])ccc1NS(=O)(=O)c1cc(Cl)ccc1Cl + CCOc1ccccc1-n1c(C(C)N2CCN(C(=O)COc3ccc(Cl)cc3)CC2)nc2ccccc2c1=O [erastin],0.585,0.616
CNC(=O)c1cccc(NC(=O)N2CCC(Oc3ccccc3Cl)CC2)c1 + CCOc1ccccc1-n1c(C(C)N2CCN(C(=O)COc3ccc(Cl)cc3)CC2)nc2ccccc2c1=O [erastin],0.566,0.523
C[C@H]1N=C(N(C)C)N=C(N)N1 [Imeglimin hydrochloride] + CCOc1ccccc1-n1c(C(C)N2CCN(C(=O)COc3ccc(Cl)cc3)CC2)nc2ccccc2c1=O [erastin],0.69,0.695
COc1ccc(-c2cc(=O)c3c(O)c(OC)c(O)cc3o2)cc1OC [Eupatilin] + CCOc1ccccc1-n1c(C(C)N2CCN(C(=O)COc3ccc(Cl)cc3)CC2)nc2ccccc2c1=O [erastin],0.431,0.617
O=C(OC(C(F)(F)F)C(F)(F)F)N1CCC(C(O)(c2ccc3c(c2)OCO3)c2ccc3c(c2)OCO3)CC1 + CCOc1ccccc1-n1c(C(C)N2CCN(C(=O)COc3ccc(Cl)cc3)CC2)nc2ccccc2c1=O [erastin],0.53,0.546
